Source: PubChem BioAssay AID588740 (National Center for Advancing Translational Sciences (NCATS), 2011)
Activity calls are given as the source filed them. No rule for the calls is given here.

Experiment: PC3M Cytotoxicity Assay for Compounds that Inhibit the Perinuclear Compartment: SAR
Settings: PC3M-GFP viability, ATPLite luminescence, 24 h
Source text: The perinucleolar compartment (PNC) is a non-membrane-bound nuclear subdomain that is associated with but structurally distinct from the nucleolus. The PNC is a heritable trait, in which the number of PNCs per cell in daughter cells often mimics that of their mother cells. The PNC is heterogeneous in shape, is stable through interphase, disassembles during mitosis, and reassembles in early G1. The PNC is concentrated with newly synthesized RNA polymerase III (pol III) RNAs (MRP RNA, RNAse P H1 RNA, hY RNAs[hY1, 2, 5], Alu RNA, and SRP [7SL] RNA) and RNA binding proteins (nucleolin, PTB, CUG-BP, KSRP, Raver1, Raver2, and Rod). […] Extensive in vitro studies have shown that the PNC is unique to tumor cells and preferentially forms in tumor cells derived from solid tissues. Examination of cancer cell lines from various origins and malignant capacities has shown that PNC prevalence correlates with the malignancy of tumors and has the potential to be developed as a pan-cancer prognostic marker. […] Although the PNC is associated with a DNA locus and a handful of components have been identified, much remains to be investigated regarding the structure and function of the PNC and its mechanistic link to cancer. […]
1. […] Luminescencent signal was detected on a Viewlux CCD based imager (PerkinElmer) with a clear filter and a 30 second integration time. […]
In the case of `N=c1c2c(-c3ccccc3)c(-c3ccccc3)n(Cc3ccccc3)c2ncn1C1CCC(O)CC1` (stereo unspecified), the AC50 is reported as 9.96 µM (active).
